# An excerpt weighted towards active compounds, which were near 4.6% of everything screened.
# D1 PAM: Potentiators of Human D1 Dopamine Receptor: qHTS | 0.036% of 360,000 active | HEK293 TREx D1 cells, calcium flux, dopamine EC20 potentiation | AID 504651, 2011 | D(1A) dopamine receptor (Homo sapiens), P21728 | potentiation, % at 10 µM; in the data active means potentiation above about 30%; further: 0% is about no effect
# TRHR enhancer: qHTS for Small Molecule Agonists and Allosteric Enhancers of Human TRH Receptor: Primary Screen for Enhancers. AID 493056, 2011. enhancement, % at 2 µM. Thyrotropin-releasing hormone receptor (Homo sapiens), P34981. TRHR cells, fluo-8 calcium fluorescence, EC20 TRH enhancement. 0.66% of 360,000 active; in the data active means enhancement above about 30%; further: 0% is about no effect
# Target sequence (P34981 whole entry, looked up): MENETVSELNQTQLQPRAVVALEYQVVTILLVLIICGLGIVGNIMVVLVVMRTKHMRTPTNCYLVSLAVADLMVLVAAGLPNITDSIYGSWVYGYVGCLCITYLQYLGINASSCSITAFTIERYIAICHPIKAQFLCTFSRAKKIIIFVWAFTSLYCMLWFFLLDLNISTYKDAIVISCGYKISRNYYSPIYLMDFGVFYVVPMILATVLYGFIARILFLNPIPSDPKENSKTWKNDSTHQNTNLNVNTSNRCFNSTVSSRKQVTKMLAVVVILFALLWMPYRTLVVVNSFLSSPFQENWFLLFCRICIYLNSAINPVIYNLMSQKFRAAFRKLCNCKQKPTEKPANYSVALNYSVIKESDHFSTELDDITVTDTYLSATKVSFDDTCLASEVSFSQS
#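 TRHR-expressing cells loaded with fluo-8 calcium dye were read kinetically (ex 480/em 530) during compound addition, then stimulated with an EC20 of TRH (10 nM final). Enhancement of the Gq-mediated intracellular calcium response was scored.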
# D1 agonist: Allosteric Agonists of the Human D1 Dopamine Receptor: qHTS; HEK293 T-REx D1 cells, calcium flux, agonist mode; AID 504660, 2011; 1% of 360,000 active; D(1A) dopamine receptor (Homo sapiens), P21728; activation, % at 2 µM; further: 0% is about no effect
#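 Tetracycline-induced HEK293 TREx D1 cells, force-coupled to calcium signalling, were dye-loaded with a no-wash calcium kit. Compound was pin-added after a 10 s baseline. Fluorescence was read kinetically at 1 cycle/s for 180 s, with calcium rises flagged as agonism.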
# TRHR ag: qHTS for Small Molecule Agonists and Allosteric Enhancers of Human TRH Receptor: Primary Screen for Agonists; Thyrotropin-releasing hormone receptor (Homo sapiens), P34981; TRHR cells, calcium flux fluo-8, FDSS agonist mode; activation, % at 2 µM; 0.18% of 360,000 active; AID 493084, 2011; further: 0% is about no effect
#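 Read-out: compound-evoked intracellular calcium rise in TRHR cells, fluo-8 dye, kinetic FDSS fluorescence at 1 s/cycle following a 10-cycle baseline. Cells cultured overnight before dye loading (30 min–1.5 h, RT).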
# D1 antag: Antagonist of Human D 1 Dopamine Receptor: qHTS. AID 504652, 2011. 3.2% of 360,000 active. D(1A) dopamine receptor (Homo sapiens), P21728. HEK293 TREx D1 cells, calcium flux, dopamine EC80; active compounds read low. activity change, negative = inhibition, % at 10 µM; in the data active means activity change below about -30%; further: on the % scale 0 is the no-effect control and ±100 the full control effect
#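 Inducible Hek293 Trex D1 cells (tetracycline, overnight, 30 C). Calcium dye 30–90 min RT. Antagonist mode: EC80 dopamine added after 180 s compound read.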
# Starred values were filed as active, the others as inactive; nt = no result shown; ! = not active in a repeat. Unless noted, no stated cut-off is given here; in the data, active means activation above about 30%; inactive means the rest.
SMILES,D1 PAM,TRHR enhancer,D1 agonist,TRHR ag,D1 antag
Cc1[nH]c2ccccc2c1/C=N/NC(=O)c1cc(-c2cccs2)[nH]n1,-13.4,4.0,-0.5,0.0,-31.3*
COc1ccc(N2CCN(CCCNC(=O)c3c(C)nn(-c4ccc(F)cc4)c3-n3cccc3)CC2)cc1,-1.5,0.8,0.4,-0.3,10.1
COc1ccc(CCNC(=O)C2=C(C)C(=O)OC23CCCCC3)c(OC)c1OC,-3.7,31.3*,-0.3,0.4,-11.4
CN(CC1CCOCC1)C(=O)c1ccc2nc(Cc3cccc(Cl)c3)oc2c1,6.5,7.6,2.7,0.4,1.5
COc1ccc(Cn2c(SCc3ccc(C(=O)NCc4cccs4)cc3)nc3ccncc32)cc1,-0.9,1.7,19.3,-0.3,-4.6
COC(=O)Cc1ccc(NC(=S)NCCC(C)C)cc1,-1.6,-0.4,10.9,-0.1,-28.4
CCCCCC(=O)Nc1c2c(nc3ccccc13)CCC2,-1.1,31.7*,1.7,0.3,2.8
COc1ccc(CCNC(=O)C2CCCN(c3nc4c(C)cc(C)cc4s3)C2)cc1OC (stereo not given),-3.2,-8.8,2.3,0.4,-20.4
COc1ccc2c(c1)c1ncn(Cc3ccc(F)cc3)c(=O)c1n2C,0.7,-2.0,0.1,-0.1,-6.4
CCCCOc1ccc(CSc2nnc(C)n2N)cc1[N+](=O)[O-],8.0,1.2,1.0,0.7,-19.4
CCOc1cccc(CNCCCSc2nnnn2C)c1,0.8,-17.0,0.2,-0.3,-13.0
COC(=O)Cn1nc(-c2ccc(C)cc2)c2ccccc2c1=O,-8.5,-5.6,1.4,-0.4,-74.6*
CCCCN(c1ccccc1)S(=O)(=O)c1cc2c3c(c1)C(C)C(=O)N3CCC2 (stereo not given),-0.5,0.1,-4.1,-0.4,nt
N#CN1CCC(NS(=O)(=O)c2ccc(F)cc2)C1 (stereo not given),2.4,0.3,-0.1,1.3,-6.5
COc1cccc(N2CCN(c3ncnc4c3nc3n4CCCCC3)CC2)c1,0.2,-4.7,6.2,-0.7,-14.0
Cc1ccc(CNC(=O)CCCn2c(=O)[nH]c3ccc(Br)cc3c2=O)cc1,-0.7,2.2,0.5,0.0,-1.2
COC(=O)c1ccc(NC2CC(=O)N(c3ccccc3C)C2=O)cc1 (stereo not given),-6.5,-1.1,5.0,-0.1,-32.8*
C#CC[N+]1(CC#Cc2ccccc2)CCCC1,-2.0,-4.6,-0.6,0.2,-52.0*
O=C(CN1CCCN(S(=O)(=O)c2ccc(F)cc2)CC1)Nc1cccc(F)c1,-12.1,-6.7,2.4,-1.1,-2.3
Cc1ccc(C(=O)Nc2ccc(N3CCN(C)CC3)cc2)c(Cl)c1,-8.4,-8.0,-0.2,0.3,-33.4*
Cc1cccc(CSc2cn(CC(=O)N3CCOCC3)c3ccccc23)c1,0.9,-0.4,1.6,-0.2,-33.4*!
CCOC(=O)/C(=N/Nc1ccc(OC)cc1)N1CCCc2ccccc21,-3.4,-3.1,0.5,-0.9,-41.8*
Cc1cc(N2CCCC2)ccc1/C=C1/C(=O)N(C)C(=S)N1C,-4.1,-6.9,35.8*,10.8,4.1
COc1ccc(NC(=O)c2cnc[nH]2)cc1,-3.8,-6.9,1.2,0.0,5.3
c1ccc(Oc2ccc(-c3ccnc4nc(N5CCOCC5)nn34)cc2)cc1,-2.5,33.4*,6.3,-1.6,12.7
SMILES,D1 PAM,TRHR enhancer,D1 agonist,TRHR ag,D1 antag
Cc1ccccc1-n1nnnc1SCc1csc(-c2ccccc2)n1,-10.0,-4.9,12.2,0.9,-34.5*
O=C(/C=C\c1ccccc1)NC1CC(=O)N(c2ccccc2)C1 (stereo not given),-1.6,2.8,-0.3,-0.1,nt
CCOc1ccc(CCNc2nc3c(c(=O)n(C)c(=O)n3C)n2CC)cc1OCC,-9.8,-1.6,5.7,-2.5,-31.3*
O=C(O)c1cc(N/N=C/c2cccnc2)ccc1Cl,-0.8,-2.3,0.7,-0.2,-32.9*
N#Cc1c(N)n(CCc2ccc(F)cc2)c2nc3ccccc3nc12,-8.3,2.0,0.0,-0.3,-17.7
C=CCNC(=O)CN(c1ccc(F)cc1)S(=O)(=O)c1ccc(OC)cc1,-11.8,3.0,3.2,0.0,-48.9*
Cc1cccc(C)c1NC(=O)c1nc(SC(C)C)ncc1Cl,2.5,-4.1,-0.4,-2.3,17.6
Cc1ccc(NC(=O)C2CCN(c3nc4ccccc4[nH]3)CC2)c(C)c1,-2.0,-3.1,-1.4,-0.4,-6.3
CCOC(=O)C(C)N1C(=O)S/C(=C/c2cc(C)n(-c3ccccn3)c2C)C1=O (stereo not given),-2.3,4.1,1.5,1.3,-45.1*
COc1cccc(-n2c(SCC(=O)Nc3ccc4c(c3)OCO4)nc3c([nH]c4ccccc43)c2=O)c1,-3.1,1.8,2.2,0.2,16.4
Cc1cccc(CNC(=O)CCCn2c(=O)c3cccn3c3ccc(F)cc32)c1,-3.6,-2.8,5.7,-0.6,-2.6
COc1cc(C(=O)Nc2ccc(S(=O)(=O)Nc3cc(C)on3)cc2)cc(OC)c1OC,-1.6,8.5,-0.4,-0.1,-79.3*
COc1ccccc1N(CC(=O)NCCSCc1ccc(C)cc1)S(=O)(=O)c1ccccc1,0.9,-4.6,26.3,4.0,-32.3*
CCCCN(Cc1ccccc1)S(=O)(=O)c1ccc2c(c1)CCN2C(=O)C1CCC1,0.9,3.5,17.6,2.9,-2.5
COC(=O)c1cc2oc(C)cc2n1CC(=O)Nc1cc(Cl)ccc1OC,2.4,-4.9,1.3,-0.1,20.7
CC1Cc2ccccc2N1CC(=O)N(C)c1c(N)n(Cc2ccccc2)c(=O)[nH]c1=O (stereo not given),-2.0,-1.8,3.9,1.5,-7.8
CCOC(=O)CN1C(=O)C(Sc2n[nH]c(-c3ccc(C)cc3)n2)CCc2ccccc21 (stereo not given),1.4,-1.4,-0.3,-0.4,-65.7*
COC(=O)c1ccc(NC(=O)C(C)Sc2nc(=O)cc(N)n2CCc2ccccc2)cc1 (stereo not given),-3.6,0.2,1.4,-2.5,8.0
Cn1c(=O)c2c(nc(NCc3cccnc3)n2Cc2ccccc2Cl)n(C)c1=O,16.9,3.1,1.0,-0.1,-3.0
Cn1nnnc1SCCCNCc1cccc(OCc2ccc(F)cc2)c1,4.6,4.7,149.8*,-0.4,-31.1*
Cc1cccc(OCCCCCn2ccnc2)c1C,-6.1,3.2,45.8*,-0.7,2.5
CSc1ccc(Cl)c(C(=O)N(C)CC(=O)Nc2ccc(N3CCOCC3)cc2)c1,-3.7,-1.5,3.1,-0.3,10.3
CCN(Cc1ccccc1)Cc1nnnn1Cc1ccccc1,1.6,-0.5,2.5,-0.3,-72.6*
COC(=O)c1ccc(N2CCN(C(C)=O)CC2)c(NC(=O)COc2ccccc2C)c1,-8.2,-1.1,1.0,-0.1,8.4
CCOc1cc(-c2nc(-c3ccc(-c4ccc(C)cc4)nc3OC)no2)cc(OCC)c1OCC,-3.0,1.4,-0.5,-0.2,15.4

# Bioassay records (PubChem BioAssay)
